PubChem BioAssay
Calls of active or inactive are those of the source. Unless noted, the rule behind the calls is not given here.

Legend:
[1] = test system: XIP peptide (Xip251-270) binding; experiment: small-molecule binders of XIP peptide, primary screen, biochemical, small-molecule microarray, fluorescence 635/667 nm, 0.1 µg/mL protein (AID 1182); conditions: fluorescent protein binding, 635 nm, higher = more signal, called active from +8 up or from −8 down
XIP peptide (Xip251-270) = experiment: small-molecule binders of XIP peptide, primary screen, biochemical, small-molecule microarray, fluorescence 635/667 nm, 0.5 µg/mL protein (AID 1183); conditions: small-molecule microarray binding, fluorescence 635 nm; higher = more signal
[2] = Plasmodium falciparum growth inhibition, primary screen, strain 3D7, DAPI fluorescence, 100 nL (AID 1184);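 note: parasites grown inside human red blood cells in medium with human serum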; conditions: P. falciparum 3D7 growth, 3 d, higher = more signal
[3] = biological target: Homeobox protein Hox-A13 (Mus musculus) (UniProt Q62424); experiment: inhibitors of HoxA13-DNA binding, primary screen, biochemical, fluorescence polarization, labeled oligonucleotide (AID 1185); conditions: 15 min, higher = more signal, called active from +8 up or from −8 down
[4] = inhibitors of hydroxyurea-induced Chk1 phosphorylation, primary screen, imaging, HeLa, phospho-Chk1 antibody, percent positive cells (AID 1186); conditions: hydroxyurea-induced phospho-Chk1 immunofluorescence imaging, higher = more signal
[5] = inhibitors of hydroxyurea-induced Chk1 phosphorylation, primary screen, imaging, HeLa, phospho-Chk1 nuclear intensity (AID 1187); conditions: hydroxyurea-induced phospho-Chk1 immunofluorescence imaging, higher = more signal

Homeobox protein Hox-A13 (Mus musculus), sequence (Q62424 whole entry, looked up): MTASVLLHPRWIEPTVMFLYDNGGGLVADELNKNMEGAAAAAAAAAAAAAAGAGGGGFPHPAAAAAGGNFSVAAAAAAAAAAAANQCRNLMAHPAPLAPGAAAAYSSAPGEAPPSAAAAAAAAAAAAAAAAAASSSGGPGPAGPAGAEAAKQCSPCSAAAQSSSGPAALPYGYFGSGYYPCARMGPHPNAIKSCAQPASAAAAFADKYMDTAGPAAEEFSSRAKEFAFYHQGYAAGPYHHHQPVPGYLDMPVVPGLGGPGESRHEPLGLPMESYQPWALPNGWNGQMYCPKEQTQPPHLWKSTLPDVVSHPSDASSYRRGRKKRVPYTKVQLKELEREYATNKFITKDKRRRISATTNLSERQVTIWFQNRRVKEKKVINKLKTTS

Row | SMILES | composite z-score [1] | composite z-score (XIP peptide (Xip251-270)) | z-score [2] | z-score [3] | z-score [4] | z-score [5]
1 | NC(=O)[C@H]1[C@@H]2C(=O)O[C@@H](c3ccccc3)[C@@H](c3ccccc3)N2[C@@H](c2ccc(O)cc2)[C@]12C(=O)Nc1ccc(C#CC3(O)CCCCCC3)cc12 | 0.366 (inactive) | 0.836 | -1.85 | -1.28 (inactive) | 0.526 (inactive) | 0.301 (inactive)
2 | CC(C)CN1C(=O)[C@@]2(Cc3ccccc31)c1ccccc1C(=O)N(Cc1ccccc1)[C@H]2c1ccc(CO)cc1 | 2.02 (inactive) | -0.526 | -0.435 | -1.07 (inactive) | -0.0605 (inactive) | -0.197 (inactive)
3 | COc1ccc(C(=O)Nc2ccc3c(c2)[C@]2(O[C@@H](CCO)[C@H]([Si](C)(C)c4ccc(OC)cc4)[C@H]2C)C(=O)N3Cc2ccccc2)cc1 | 0.439 (inactive) | 0.45 | -2.88 | -1.01 (inactive) | -0.583 (inactive) | -0.644 (inactive)
4 | COCCCNC(=O)[C@]1(CCS(=O)(=O)c2ccccc2)N=C(c2ccc(OCCCO)cc2)O[C@@H]1c1ccccc1 | 1.47 (inactive) | 0.919 | -2.13 | -4.72 (inactive) | -0.369 (inactive) | -0.42 (inactive)
5 | COC(=O)[C@@]1(Cc2ccc(OC)cc2)[C@H]2c3cc(C(=O)N(C)C)n(CCF)c3C[C@H]2CN1C(=O)c1ccccc1 | 0.0026 (inactive) | 0.449 | -1.65 | -3.59 (inactive) | 0.326 (inactive) | -0.241 (inactive)
6 | CCN(CC)c1ccc(N2CC=CC34O[C@@H]5/C=C\CCCOC(=O)C5[C@H]3C(=O)N(CCCCCO)[C@@H]4C2=O)cc1 (stereo partly drawn) | -0.0261 (inactive) | 0.0595 | 1.98 | -5.15 (inactive) | -0.0764 (inactive) | 0.34 (inactive)
7 | O=C1C[C@@](C(=O)NCc2ccccc2)(c2ccc([N+](=O)[O-])cc2)[C@@H](c2ccc(CO)cc2I)N1C1CCCCC1 | 0.193 (inactive) | 0.676 | -1.45 | -3.45 (inactive) | 0.173 (inactive) | 0.408 (inactive)
8 | C=CCC(OC(C)=O)[C@@H]1[C@@H](N(Cc2cccc3ccccc23)C(=O)c2ccc(C)cc2)c2cc(OCCCO)ccc2N1C(=O)c1ccc2ccccc2c1 (stereo partly drawn) | 0.591 (inactive) | 0.52 | -2.2 | -0.0802 (inactive) | -0.995 (inactive) | -0.761 (inactive)
